85 compounds from PMC4336329 (PLoS ONE, 2015) can be followed below.

Out of some 310,000 compounds screened, about 2,200 (0.71%) showed an effect of 50% or more. The effect is printed as a negative number. The entries come from a sample that favours strong results as a whole.

Chain of human ether-à-go-go-related gene (hERG) potassium channel (Q12809 whole entry, looked up): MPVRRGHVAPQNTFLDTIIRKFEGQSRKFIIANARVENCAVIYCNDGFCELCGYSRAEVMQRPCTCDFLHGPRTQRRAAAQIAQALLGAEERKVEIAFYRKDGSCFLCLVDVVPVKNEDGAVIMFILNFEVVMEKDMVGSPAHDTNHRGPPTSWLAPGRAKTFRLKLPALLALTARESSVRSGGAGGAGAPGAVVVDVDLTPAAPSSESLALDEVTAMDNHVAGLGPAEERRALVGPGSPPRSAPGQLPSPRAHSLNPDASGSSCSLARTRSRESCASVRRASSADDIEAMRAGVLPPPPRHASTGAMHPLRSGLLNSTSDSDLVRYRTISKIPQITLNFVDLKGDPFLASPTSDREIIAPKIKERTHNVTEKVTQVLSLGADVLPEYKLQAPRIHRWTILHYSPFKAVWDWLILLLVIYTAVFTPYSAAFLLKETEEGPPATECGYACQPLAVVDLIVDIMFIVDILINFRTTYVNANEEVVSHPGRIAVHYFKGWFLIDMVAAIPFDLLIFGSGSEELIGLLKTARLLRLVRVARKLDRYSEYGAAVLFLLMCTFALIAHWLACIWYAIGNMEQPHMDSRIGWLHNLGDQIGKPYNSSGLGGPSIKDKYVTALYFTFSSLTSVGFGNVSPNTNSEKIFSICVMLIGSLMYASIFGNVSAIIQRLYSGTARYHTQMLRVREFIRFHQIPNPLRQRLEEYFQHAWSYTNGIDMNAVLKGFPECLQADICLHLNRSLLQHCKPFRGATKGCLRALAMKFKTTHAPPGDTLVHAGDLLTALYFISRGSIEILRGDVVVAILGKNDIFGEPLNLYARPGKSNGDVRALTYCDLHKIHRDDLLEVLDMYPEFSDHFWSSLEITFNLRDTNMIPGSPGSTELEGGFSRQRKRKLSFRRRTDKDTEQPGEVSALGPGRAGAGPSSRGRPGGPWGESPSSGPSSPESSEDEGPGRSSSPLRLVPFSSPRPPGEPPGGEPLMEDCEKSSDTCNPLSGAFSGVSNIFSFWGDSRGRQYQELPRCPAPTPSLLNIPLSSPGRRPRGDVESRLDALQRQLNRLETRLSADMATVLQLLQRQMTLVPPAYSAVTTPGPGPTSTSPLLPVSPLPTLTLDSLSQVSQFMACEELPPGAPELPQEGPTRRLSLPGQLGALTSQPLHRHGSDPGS

The assay concerns the target human ether-à-go-go-related gene (hERG) potassium channel (human, UniProt Q12809). Kind of assay: primary screen, population patch clamp on CHO cells stably expressing hERG; higher = less effect of the substance. As for the experimental part: Briefly, Chinese hamster ovary (CHO) cells stably expressing the hERG channel were dislodged from tissue culture flasks and dispensed into PPC plates. […] During the recording, background leak currents were estimated by a 100 ms step to -80 mV from an initial holding potential of -70 mV and subtracted from the subsequent current measurement. The campaign was conducted in two phases using slight differences in recording protocol. In the first phase, the initial voltage pulse used a 100 ms step to -30 mV from a holding potential of -70 mV, a 2 s conditioning step to +25 mV, and a 2 s test step to -30 mV. During the second phase of the screen, the potential during the conditioning step was raised to +45 mV. In both phases of the campaign, a secondary voltage pulse was applied using the same parameters as the second phase initial pulse. The initial and secondary pulses were applied in the absence of compound, and upon application of 1 μM and 10 μM test concentrations. Small molecule effects on hERG current density were quantified by […].
For the compound `CCCCN(CC)C(=O)Cc1ccccc1OC`, the “hERG current change (%, negative = inhibition) at 1uM” value was 18%.
Then `O=C(NCCN1CCN(C(=O)c2cccs2)CC1)C(=O)Nc1ccc(Br)cc1`, with -44.8%; and `C/C(CC(=O)Nc1ccc(N(C)C)cc1)=N\NC(=O)c1ccc(C(C)(C)C)cc1`, with 15.5%; and `CCN(CC)CCNC(C(=O)Nc1ccc([N+](=O)[O-])cc1Br)c1ccccc1` (stereo not shown), with -86.5%.
Then `CC(C)CCC(CCNCc1ccccn1)c1ccc(Cl)cc1` (stereo not shown), with -40.7%.
`CSc1nnc2c3cc(F)ccc3n(Cc3ccccc3)c2n1`: the “hERG current change (%, negative = inhibition) at 1uM” value is listed as 7.64%.
Then `N#CC(C#N)=Cc1ccc(N2CCCC2)cc1`, with 5.75%; and `Cc1ccc(C#CC[N+]2(CC#Cc3ccc(C)cc3)CCCCC2)cc1.[Br-]`, with -51.8%.
In the case of `Cc1ccc(N(CC(=O)NCC2CCCO2)C(=O)Cn2nnc(-c3cccs3)n2)cc1` (stereo not shown) it was 2.07%.
Then `COc1ccc(S(=O)(=O)N(CC(=O)NCc2cccnc2)Cc2ccccc2)cc1`, with -51.2%.
On to `COC(=O)c1scc(C)c1S(=O)(=O)Nc1ccc(C)cc1`, for which the “hERG current change (%, negative = inhibition) at 1uM” value is given as 12.7%.
Turning to `O=C(NCCC1CCCCN1S(=O)(=O)c1ccc(F)cc1)C(=O)Nc1ccccc1` (stereo not shown), the “hERG current change (%, negative = inhibition) at 1uM” value is 7.03%.
On to `CSC1=NP(=S)(SC)N2CCCC2=C1C#N` (stereo not shown), for which the “hERG current change (%, negative = inhibition) at 1uM” value was determined as 6.13%.
Consider `COCCNCCOc1ccc(C(C)(C)c2ccccc2)cc1.O=C(O)C(=O)O`, for which the “hERG current change (%, negative = inhibition) at 1uM” value is on record as -2.39%.
In the case of `COc1ccccc1N1CCN(c2ccnc3cc(Cl)ccc23)CC1` it was 7.78%; in that of `Br.CCCn1c(=N)n(CC(=O)c2ccc(Cl)c(Cl)c2)c2ccccc21`, -17.7%.
Then `c1ccc(CSc2ncnc3c2oc2ccccc23)cc1`, with 9.56%; and `COc1cc(OC)cc(C(=O)OCC(=O)N(C)c2ccccc2)c1`, with 9.32%.
Regarding `Cc1ccc(S(=O)(=O)c2cc3c(=O)n4ccccc4nc3n(Cc3ccco3)c2=N)cc1`, the “hERG current change (%, negative = inhibition) at 1uM” value is given as -0.218%.
For `CCn1c(C)[n+](CC)c2ccc(C(=O)N(C)c3ccccc3)cc21.[I-]`, the “hERG current change (%, negative = inhibition) at 1uM” value is on record as 25.5%.
`CCOc1ccc(CN2CCN(CCCc3ccccc3)CC2CCO)cc1` (stereo not shown): the “hERG current change (%, negative = inhibition) at 1uM” value is -80.9%.
In the case of `Cc1cc(NC(=O)c2cc(-c3ccccc3)on2)n(-c2ccccc2)n1` it was 7.88%; in that of `CC(=O)N1C[C@H](O)C[C@H]1C(=O)O`, -19%.
In the case of `O=C(O)C(=O)O.c1ccc(CCN(Cc2ccccc2)C2CCN(C3CCCC3)CC2)cc1` it was -68.9%; in that of `COc1ccc(/[N+]([O-])=C/c2ccoc2)cc1`, 14%.
Regarding `Cc1ccccc1CN1C[C@@H]2C[C@@H](c3cn[nH]c3-c3ccc(F)cc3)N3CCC[C@@]23C1=O`, the “hERG current change (%, negative = inhibition) at 1uM” value was found to be -12.9%.
Then `CC1CC(C)(C)NC(=S)N1CCCC(=O)N1CCN(c2ccc(F)cc2)CC1` (stereo not shown), with -4.06%; and `CC1CCCCN1C(=O)Nc1cccc(C(F)(F)F)c1` (stereo not shown), with 9.57%; and `CCc1ccc(C(C(=O)NC2CCCC2)N(Cc2cccnc2)C(=O)c2csnn2)cc1` (stereo not shown), with 2.84%.
Then `COc1ccc(C[C@@H]2CN3C(=NC[C@@H]3C)N2C[C@H](C)NC(=O)CCC2CCCCC2)cc1`, with -20.8%; and `CC1CCC(N2CCN(c3ccc([N+](=O)[O-])cc3)CC2)CC1` (stereo not shown), with -67.8%; and `Brc1ccc(C=Nc2ccc(Nc3ccccc3)cc2)s1`, with 14.7%.
Then `Cn1c(-c2cccc([N+](=O)[O-])c2)cnc1NCc1ccc(C#N)cc1.O=C(O)C(=O)O`, with -56.4%.
Turning to `C=CCn1c(=N)c(C(=O)OCC)cc2c(=O)n3cccc(C)c3nc21`, the “hERG current change (%, negative = inhibition) at 1uM” value was -73.7%.
For `CC1(c2cnc(Nc3ccccc3)s2)CCC(=O)O1` (stereo not shown), the “hERG current change (%, negative = inhibition) at 1uM” value is 11.7%.
As for `COc1ccc(C(=O)C2CCCN(Cc3ccc(C)s3)C2)c(OC)c1` (stereo not shown), the “hERG current change (%, negative = inhibition) at 1uM” value is -2.87%.
In the case of `CC1(C)O[C@@H]2C[C@H]3[C@@H]4C[C@H](F)C5=CC(=O)CC[C@]5(C)[C@H]4[C@@H](O)C[C@]3(C)[C@]2(C(=O)CO)O1` it was 18.1%; in that of `CC1CCN(CCc2nc3cc(NS(=O)(=O)c4ccccc4)ccc3n2C)CC1`, -53.3%; in that of `CS(=O)(=O)N(CC(=O)N1CCCCCC1)c1cccc([N+](=O)[O-])c1`, 2.29%.
Consider `Cc1ccc(Cn2c(=N)c(S(=O)(=O)c3ccc(C)cc3)cc3c(=O)n4ccccc4nc32)cc1`, for which the “hERG current change (%, negative = inhibition) at 1uM” value is reported as 6.66%.
In the case of `Cc1ccc(P(=S)(c2ccc(C)o2)N2CCOCC2)o1` it was 3.25%; in that of `CCCN1CCN(C(=S)Nc2ccc([N+](=O)[O-])cc2)CC1`, -11%.
In the case of `CCOCCCNC(=O)CN1CCN(Cc2ccccc2C)C1=O` it was 4.41%.
With `CC1CCN(C(=O)COC(=O)C23CC4CC(CC(O)(C4)C2)C3)CC1`, the “hERG current change (%, negative = inhibition) at 1uM” value turned out to be 18.8%.
Turning to `O=C(CN=C1NS(=O)(=O)c2ccccc21)OCC(=O)c1ccccc1`, the “hERG current change (%, negative = inhibition) at 1uM” value is 10.8%.
Then `Cc1c(C(=O)N2CCN(c3ncccn3)CC2)oc2ccc(Cl)cc12`, with 2.57%; and `COc1ccc(CN2C3CCCC2CC(NC(=O)Nc2ccccc2C)C3)cc1` (stereo not shown), with -36.5%; and `O=C(N/N=C/c1cccc([N+](=O)[O-])c1O)C(O)(c1ccccc1)c1ccccc1`, with 18.6%.
Then `CC(=O)c1cc2c(cc1NC(=O)CSc1nc3ccccc3[nH]1)OCO2`, with -2.99%; and `COC(=O)c1[nH]c2cccc(OC)c2c1NC(=O)CCN1CC(C)CC(C)C1` (stereo not shown), with -4.14%; and `O=Cc1cn(CC(=O)Nc2ccccc2)c2ccccc12`, with 6.4%.
In the case of `CC(C)c1cc(N=NC(N)=O)cc(C(C)C)c1O`, the “hERG current change (%, negative = inhibition) at 1uM” value stood at 6.77%.
In the case of `CCN1CCCC1CNc1ncnc2c1[nH]c1ccc(Cl)cc12` (stereo not shown) it was -85.5%; in that of `CCOC(=O)c1c(C)[nH]c(C(=O)N2CCN(C(=O)OCC)CC2)c1C`, 7.64%; in that of `COc1cccc(CCN2CCC(CNS(=O)(=O)c3cc(-c4cc(C)no4)ccc3OC)CC2)c1`, -66.3%.
Turning to `COc1cccc(C(=O)CN2CCN(S(=O)(=O)c3cccc([N+](=O)[O-])c3)CC2)c1`, the “hERG current change (%, negative = inhibition) at 1uM” value is 6.87%.
On to `Cc1nc(S(=O)(=O)c2ccc(Cl)cc2)nc2c1CCC2`, for which the “hERG current change (%, negative = inhibition) at 1uM” value is recorded as 0.296%.
In the case of `CC(C)C[C@@H](COc1ccccc1)N1CCN(CCc2ccccc2)CCC1=O` it was -61.7%; in that of `COc1ccc(-c2nc(NCCCN(C)C)c3ccccc3n2)cc1.Cl`, 3.72%; in that of `O=C(NC(c1ccccc1)c1ccccn1)c1cccc([N+](=O)[O-])c1` (stereo not shown), 12.3%.
Regarding `CCCCCn1c(=O)c(C(=O)NCc2ccncc2)c(O)c2ccccc21`, the “hERG current change (%, negative = inhibition) at 1uM” value was determined as 2.72%.
`CN(CC(=O)N1CCCCCC1)S(=O)(=O)c1ccc(Br)cc1`: the “hERG current change (%, negative = inhibition) at 1uM” value was 0.738%.
As for `O=C(/C=C/Nc1ccc(F)cc1F)c1cccs1`, the “hERG current change (%, negative = inhibition) at 1uM” value came out at 18.4%.
In the case of `COc1cccc(/C=C2\SC(N)=NC2=O)c1OS(=O)(=O)c1ccccc1` it was 2.6%; in that of `CC(=O)Nc1ccc(S(=O)(=O)NCC(=O)OCC(=O)N2CCc3ccccc32)cc1`, 2.85%.
Then `Cc1ccc(C)c(N2CCN(CCCNC(=O)Cn3cccc3C(=O)c3ccccc3C)CC2)c1`, with -22.1%; and `CN(C)S(=O)(=O)c1cccc(C(=O)OCC(=O)N2CCCC2=O)c1`, with 12.1%.
In the case of `COc1cccc(N2CC(O)=C(c3nc4ccccc4c(=O)[nH]3)C2=N)c1` it was 6.93%; in that of `C[n+]1c2n(c3ccccc31)N=C(c1ccc(Cl)cc1)CS2.[Br-]`, -51.9%; in that of `COc1ccc(N2CC(C(=O)Nc3ccccc3N3CCCC3)CC2=O)c(OC)c1` (stereo not shown), 8.29%.
On to `O=C(c1cccc(S(=O)(=O)N2CCOCC2)c1)N(Cc1ccco1)Cc1cccs1`, for which the “hERG current change (%, negative = inhibition) at 1uM” value was -6.4%.
Consider `Cc1cccn2c(=O)c3cc(C#N)c(=NC(=O)c4cccnc4)n(CC4CCCO4)c3nc12` (stereo not shown), for which the “hERG current change (%, negative = inhibition) at 1uM” value is -10.2%.
For `O=C(c1cccc([N+](=O)[O-])c1)N1CCN(C/C=C/c2ccccc2)CC1`, the “hERG current change (%, negative = inhibition) at 1uM” value amounted to -21%.
Consider `Cc1nc2c(ccc3nc(NC(=O)c4ccc(S(=O)(=O)N(C)C)cc4)sc32)s1`, for which the “hERG current change (%, negative = inhibition) at 1uM” value is 16.4%.
On to `CCOCCCn1c(=NC(C)=O)c(C#N)cc2c(=O)n3ccccc3nc21`, for which the “hERG current change (%, negative = inhibition) at 1uM” value turned out to be 11.7%.
In the case of `C=CCn1c(SCC(=O)O)nnc1-c1cccs1` it was 9.03%; in that of `Cc1ccc2[nH]cc(C(=O)CCl)c2c1`, 15.2%.
Take `O=C(N/C(=C\c1ccc([N+](=O)[O-])cc1)C(=O)N1CCOCC1)c1cccc(Br)c1`: the “hERG current change (%, negative = inhibition) at 1uM” value was -79%.
In the case of `O=C(CN1CCC(C(=O)c2ccc(F)cc2)CC1)Nc1ccc(F)cc1` it was -31.6%.
Take `CCN(C1CCCCC1)S(=O)(=O)CCNC(=O)c1ccccc1`: the “hERG current change (%, negative = inhibition) at 1uM” value is given as 2.25%.
In the case of `CCOC(=O)C(O)(CC(=O)Nc1ccc(Cl)cc1Cl)C(F)(F)F` (stereo not shown) it was 6.91%; in that of `N=c1c(C(=O)NCc2ccco2)cc2c(=O)n3ccccc3nc2n1Cc1ccc(Cl)cc1`, -55.7%.
As for `Cc1c(Cl)c(C(=O)Nc2nc3ccccc3n2CCN2CCCCC2)nn1C`, the “hERG current change (%, negative = inhibition) at 1uM” value is -61.5%.
On to `CCN1CCN(CCc2nc3cc(NC(=O)COc4ccccc4)ccc3n2C)CC1`, for which the “hERG current change (%, negative = inhibition) at 1uM” value was found to be 0.262%.
In the case of `COc1ccc(CNC(=O)C2CSC(=O)C2)cc1` (stereo not shown) it was 8.88%.
